Compounds without any hit were thinned out: in the full panel of roughly 83,000, 20% have a hit.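 How to read the values: 0–100, growth inhibition (40 = 60% inhibited); 0, no net growth; -100 to 0, cell death (-40 = 40% of starting cells died; -100 = all dead).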 The source made the active and inactive calls. Rule for the calls: active = growth percent below 10; inactive = the rest.

The first assay deals with HCT-15 colon. Description: NCI-60 one-dose screen, 48 h (100 = growth as untreated, 0 = no growth, -100 = all killed). As to conditions: 10 µM unless noted.
Turning to `Oc1c(Cl)cc(Cl)c2ccc(Cn3cc(-c4ccc(C(F)(F)F)cc4)nn3)nc12`, the growth is 31.3% (inactive).

Turning to `O=C(NCCCCNC(=O)OCc1ccc2c(Cl)cc(Cl)c(O)c2n1)OCc1ccc2c(Cl)cc(Cl)c(O)c2n1`, the growth is 13% (inactive).

As to `CCN(CC)CCNC(=O)c1cn2ncnc(Oc3ccc(NC(=O)Nc4ccc(Cl)c(C(F)(F)F)c4)c(F)c3)c2c1C`, the growth was -38.7% (active).

Another assay relates to HT29 colon. The description is as above. The note with it: 10 µM unless noted.
Consider `COc1cc(OC)cc(C2=C3CC[C@@H]4[C@H](CC[C@]5(C)C(=O)CC[C@@H]45)C3=CC3C(O)c4cccnc4N4C(=O)COC234)c1` (stereo partly drawn), for which the growth was 104% (inactive).

As to `CC(=O)Cc1nsc(NC(=O)c2cc(-c3cc(Cl)cc(Cl)c3)oc2C)n1`, the growth is 102% (inactive).

As for `CCOC(=O)c1cn2ncnc(Oc3ccc(NC(=O)NC4CCCCC4)c(Cl)c3)c2c1C`, the growth is 81.6% (inactive).

Turning to `Cc1nnc(NC(=O)c2nc(S(=O)(=O)Cc3ccc(F)cc3)ncc2Cl)s1`, the growth was 23.8% (inactive).

`C#CCOc1ccc2ncnc(Nc3ccc(NC(=O)CCl)cc3)c2c1`: the growth was -60% (active).

On to `CCOC(=O)C#Cc1c(C(=O)OCC)nnn1[C@@H]1O[C@H](CO)[C@H]2OC3(CCCCC3)O[C@H]21`, for which the growth was 7.93% (active).

With `C/C(=N/O)c1ccc(F)cc1`, the growth is 16.5% (inactive).

For the compound `CCOC(=O)Cn1c(O)c(N=Nc2ccc(S(N)(=O)=O)cc2)c2cc(Br)ccc21`, the growth was 63.7% (inactive).

Regarding `Cc1nc(N2CCOCC2)sc1S(N)(=O)=O`, the growth was 102% (inactive).

With `COc1ccc(OC)c(C(=O)/C=C/c2cc3c(c(OC)c2OC)OCO3)c1`, the growth was 60.3% (inactive).

Take `O=c1oc2ccccc2cc1C1=NN=C(SCc2ccccc2)SC1`: the growth was 105% (inactive).

On to `COc1ccc(C(=S)N2CCN(c3ccccc3Cl)CC2)cc1OC`, for which the growth was 102% (inactive).

With `Cc1ccc(/C=C2\CN(C(=O)OC(C)(C)C)C/C(=C\c3ccc(C)cc3)C2=O)cc1`, the growth is -49.9% (active).

For the compound `O=C(Nc1nn(-c2ccc(Cl)cc2Cl)nc1-c1ccccc1)c1ccccc1`, the growth was 94.1% (inactive).

With `CCN(CC)c1ccc(/C=C/C(=O)c2ccc(Nc3nc(Nc4ccccc4)nc(Nc4ccccc4)n3)cc2)cc1`, the growth was 49.8% (inactive).

Consider `COC(=O)[C@H]1CCCN1C[C@@H](O)CN1C(=O)/C(=C\c2cc(OC)c(OC)c(OC)c2)c2ccccc21`, for which the growth is 110% (inactive).

Turning to `CN(C)c1ccc(Nc2cc(-c3cccc(OC(F)(F)F)c3)nc3ccc(N4CCCC4)cc23)cc1`, the growth was -12.8% (active).

Take `O=C(Nc1cc(Cl)ccc1O)c1ccc(Nc2ccnc(C(F)(F)F)c2)cc1`: the growth is 95.5% (inactive).

For the compound `COc1cc(OC)c2sc(-c3ccc(-n4cncc4-c4ccc(OC)c(OC)c4)cc3)nc2c1`, the growth was 35.1% (inactive).

`O=C1c2cccnc2C(=O)c2c1c(C(=O)NCCCN1CCCCC1)c1ccccn21`: the growth is -1.92% (active).

For `CCOC(=O)c1ccc2[nH]c(O)c(C(=Nc3ccc(N(C)C(=O)CN4CCN(C)CC4)cc3)c3ccccc3)c2c1`, the growth was -33.8% (active).

In the case of `CCN1C(=O)N(CC)C2C1NN=c1s/c(=C\c3cccc([N+](=O)[O-])c3)c(=O)n12` (stereo not drawn), the growth is 5.6% (active).

In the case of `CC1=C(Nc2ccc(N3CCN(C)CC3)cc2)C(=O)c2cncnc2C1=O`, the growth was 112% (inactive).

For `O=C1Nc2ccc(Br)cc2/C1=N/c1n[nH]c(=S)s1`, the growth was 104% (inactive).

With `CCN(c1ccc(Cl)cc1)c1nc(-c2ccc([N+](=O)[O-])cc2)cs1`, the growth was 91% (inactive).

As for `C=C(C)[C@@H]1CC[C@]2(C)[C@H](CC=C3[C@@H]4[C@H](C)[C@@H](C)CC[C@]4(CO)CC[C@]32C)[C@@]1(C)CCCN`, the growth was -44.5% (active).

For the compound `O=C(/C=C(/C=C/c1cccc2[nH]ccc12)OB(F)F)/C=C/c1cccc2[nH]ccc12`, the growth is -52.8% (active).

On to `CCN1CC(=O)N(/N=C2\C(=O)Nc3ccccc32)C1=S`, for which the growth is 102% (inactive).

With `CCN1CCN(c2cc(C(=O)Nc3nc(-c4cc(OC)c(OC)c(OC)c4)cs3)cc(C(F)(F)F)c2)CC1`, the growth was 18.3% (inactive).

Regarding `COc1ccc(-c2nc(/C=C3\SC(=NCc4ccccc4)NC3=O)c3ccccn23)cc1`, the growth was -70.4% (active).

Turning to `CCOC(=O)C(=Cc1cccc(Br)c1)C(=O)OCC`, the growth is 18% (inactive).

As for `N#CC1=C(N)Oc2c(sc3c(F)cccc23)C1c1ccc(F)cc1` (stereo not drawn), the growth was 6.86% (active).

As to `CCOc1nc(-c2ccccc2)cc2c(O)c(C(=O)NN)[nH]c(=O)c12`, the growth is 114% (inactive).

Consider `O=C1c2cccc(NCCN=Cc3cc(O)ccc3O)c2C(=O)c2c(NCCN=Cc3cc(O)ccc3O)cccc21`, for which the growth is -22.1% (active).

As to `C=CCn1cc(-c2nc3ccccc3s2)c2cc(-c3ccc4c5c(cccc35)C(=O)N(N)C4=O)ccc21`, the growth is 105% (inactive).

Take `CCOC(=O)CNP(=O)(OC[C@@H](Cc1ccccc1)NC(=O)c1cc2ccccc2s1)Oc1ccccc1` (stereo partly drawn): the growth is 57.2% (inactive).

As to `CCC(=C(c1ccc(OCCN2CCCC2)cc1)c1ccc(OCCN2CCCC2)cc1)c1ccc(Cl)cc1`, the growth was -49.9% (active).

Consider `Oc1c(Cl)cc(Cl)c2ccc(Cn3cc(-c4ccc(C(F)(F)F)cc4)nn3)nc12`, for which the growth was 74.2% (inactive).

As to `O=C(NCCCCNC(=O)OCc1ccc2c(Cl)cc(Cl)c(O)c2n1)OCc1ccc2c(Cl)cc(Cl)c(O)c2n1`, the growth is 103% (inactive).

As for `CCN(CC)CCNC(=O)c1cn2ncnc(Oc3ccc(NC(=O)Nc4ccc(Cl)c(C(F)(F)F)c4)c(F)c3)c2c1C`, the growth is -42.3% (active).
